These results are taken from PubChem BioAssay (NCI).

What all share (assay): NCI-60 one-dose screen, 48 h (100 = growth as untreated, 0 = no growth, -100 = all killed)
Conditions in all cases: 10 µM

For test [1], the system named is MDA-MB-435 melanoma.
The test system of test [2] is SW-620 colon.
Test [3] deals with MCF7 breast.
For test [4], the system named is HCT-116 colon.
Test [5] has as its system HCC-2998 colon.
The subject of test [6] is KM12 colon.
The subject of test [7] is BT-549 breast.

The panel holds about 83,000 compounds, 20% with a hit somewhere; the sample as a whole holds those more often.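 Testing used 96-well plates and a 48-hour single-concentration exposure. Example: -40 means 40% of the starting cells died.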 A number with no mark means an inactive call. Active and inactive are the calls of the source. How the source made its calls: active means growth percent below 10; inactive means the rest.

As to `CCCCN(CCCC)c1cc(C(=O)CCCCCN)c2ccccc2n1`, the growth is -52.1% (active) in test [1]; 39.8% in test [2]; 40% in test [3]; -95.6% (active) in test [4]; -31.4% (active) in test [5]; -93.3% (active) in test [6].

`Nc1ccn(C2CC(O)C(CO)O2)c(=O)n1` (stereo not drawn): the growth was 107% in test [1]; 113% in test [2]; 103% in test [3]; 109% in test [4]; 2.98% (active) in test [5].

Turning to `COc1ccc(-c2nsc3c2NC(=O)CC3c2ccc(F)cc2)cc1` (stereo not drawn), the growth in test [1] is -56.1% (active); in test [2] it was 21.4%; in test [3] it was 22%; in test [4], 19.5%; in test [5], 56.7%; in test [6], 22.2%.

On to `CC1(C)CCC(=NNC(N)=S)CC1`, for which the growth in test [1] is 111%; in test [2] it was 105%; in test [3], 99.4%; in test [4], 94.6%; in test [5], 101%; in test [6] it was 105%.

In the case of `Clc1cc2c(c(CSc3nc4ccccc4n4cccc34)c1)OCOC2`, the growth in test [7] was 81.2%; in test [2], 94.4%; in test [3], 8.11% (active); in test [4], 80%; in test [5], 85.4%; in test [6] it was 88.4%.

For the compound `O=C(Nc1ccc(CO)cc1)c1ccccc1Nc1ccnc(C(F)(F)F)c1`, the growth in test [1] was 106%; in test [2] it was 105%; in test [3], 97.1%; in test [4], 101%; in test [5], 106%; in test [6], 99.4%.

Consider `Cc1ccc(Nc2cc(C)nc(NCCCNc3ccnc4cc(Cl)ccc34)n2)cc1`, for which the growth was -90% (active) in test [1]; -84.3% (active) in test [2]; -95% (active) in test [3]; -100% (active) in test [4]; -86.3% (active) in test [5]; -49.8% (active) in test [6].

Regarding `OCC1OC(n2cnc3c(N/N=C\c4ccccn4)ncnc32)C(O)C1O` (stereo not drawn), the growth in test [1] was 23.6%; in test [2] it was 23.9%; in test [3] it was 16.8%; in test [4] it was 11.9%; in test [5], 10.9%; in test [6] it was 26.7%.

In the case of `C#Cc1ccc(-n2c(/C=C/c3ccc4ccccc4c3)nc3ncccc3c2=O)cc1`, the growth in test [1] was 12.8%; in test [2] it was 19.2%; in test [3], 18.6%; in test [4] it was 21%; in test [5] it was 31.1%.

For `COc1cc2c(cc1OCCCCCCN1CCN(CC(=O)Nc3ccc(Cl)cc3C(=O)c3ccccc3Cl)CC1)N=CC1CCCN1C2=O` (stereo not drawn), the growth is -81.2% (active) in test [1], -83.6% (active) in test [2], -7.24% (active) in test [3] and -42.3% (active) in test [4].

Turning to `COc1cc(/C(=C2/O[C@@H]([C@H]3COC(C)(C)O3)[C@H]3OC(C)(C)O[C@@H]23)c2ccc3ccccc3c2)cc(OC)c1OC`, the growth in test [7] is 22.2%; in test [3], 22.8%; in test [4], -56.4% (active); in test [6] it was 33.4%.

`COc1cc(Cc2cc(-c3ccc(Cl)cc3)n[nH]c2=O)ccc1O`: the growth was 110% in test [1]; 109% in test [2]; 87.2% in test [3]; 101% in test [4]; 131% in test [5]; 105% in test [6].

Turning to `Cc1nc2ccc(CN(C)c3ccc(C(=O)N[C@@H](CCC(=O)O)C(=O)O)s3)cc2c(=O)[nH]1`, the growth is 61.6% in test [1]; 71.4% in test [2]; 23.3% in test [3]; 40% in test [4]; 28.5% in test [5]; 73.4% in test [6].

Turning to `Cc1cc(Cc2cc(C)c(O)c(C)c2)cc(C)c1O`, the growth in test [1] was -29% (active); in test [2], 21.6%; in test [3], 22.8%; in test [4], 30.6%; in test [5] it was 74.4%; in test [6] it was 39.4%.

`FC(F)(F)c1ccc(-c2cnc(-n3cc(COCCN4CCCCC4)nn3)nc2NC2CCCCCC2)cc1`: the growth in test [1] was -68.9% (active); in test [2], 4.79% (active); in test [3], -1.43% (active); in test [4] it was 22.3%; in test [5] it was 6.9% (active); in test [6], 17.6%.

On to `CC[C@H]1CCC/C=C/[C@@H]2C[C@H](O)C[C@H]2[C@H](O)/C=C/C(=O)O1`, for which the growth was 5.71% (active) in test [1]; -69% (active) in test [2]; -73% (active) in test [3]; -67.8% (active) in test [4]; -65.8% (active) in test [5]; -70.5% (active) in test [6].

Take `Nc1ncnc2[nH]c(=O)[nH]c12`: the growth is 96.4% in test [1]; 110% in test [2]; 100% in test [3]; 91.3% in test [4]; 111% in test [5]; 99.8% in test [6].

With `C[N+](C)(C)c1ncnc2nc[nH]c12`, the growth was 95.3% in test [1]; 120% in test [2]; 90.8% in test [3]; 97.3% in test [4]; -10.1% (active) in test [5]; 110% in test [6].

`CCOC(=O)CNC(=O)CCCCSc1ncnc2nc[nH]c12`: the growth in test [1] was 110%; in test [2], 107%; in test [3], 91.9%; in test [4], 101%; in test [5] it was -18% (active); in test [6], 108%.

As to `CCc1ccc2c(c1)N(CCO)C1=C(C(=O)OC1)C2c1ccccc1` (stereo not drawn), the growth in test [7] is 87.7%; in test [2], 97.2%; in test [3] it was 92.2%; in test [4], 89.3%; in test [6], 76.1%.

With `O=C(O)CC(Cl)C(Cl)CC(=O)O` (stereo not drawn), the growth was 93.8% in test [1]; 103% in test [2]; 105% in test [3]; 111% in test [4]; 110% in test [5]; 101% in test [6].

Consider `N#CCCN1C/C(=C/c2ccccc2)C(=O)/C(=C/c2ccccc2)C1`, for which the growth in test [1] was -30.9% (active); in test [2] it was -24.9% (active); in test [3] it was -12% (active); in test [4] it was -81.7% (active); in test [5], -81% (active).

In the case of `CCN(CC)CCC(CNc1c(C)cnc2cc(Cl)ccc12)c1ccc(Cl)c(Cl)c1` (stereo not drawn), the growth in test [1] is 0.88% (active); in test [2] it was 46.2%; in test [3], 27.4%; in test [4] it was 21.7%; in test [5], -18.2% (active).

Take `O=C(CSSCC(=O)c1ccc(Cl)cc1)c1ccc(Cl)cc1`: the growth in test [1] is 47.9%; in test [2], 51.1%; in test [3] it was 86.7%; in test [4], 35.4%; in test [5], 63.1%; in test [6], 44.8%.

Take `CCN1CCCC1CNC(=O)c1ncc(-c2ccc(C(F)(F)F)cc2)c(NC2CCCCCC2)n1` (stereo not drawn): the growth was 72.6% in test [1]; 96.2% in test [2]; 43.6% in test [3]; 54.9% in test [4]; 72.4% in test [5]; 75.3% in test [6].

Turning to `COc1cc(C)ccc1C(=O)c1ccc(C)cc1OC`, the growth in test [1] is -69.8% (active); in test [2] it was 10.1%; in test [3], 21.1%; in test [4], 24.8%; in test [5], 40%; in test [6], 22.1%.

For `CCCCCCCC(C)NCCO` (stereo not drawn), the growth in test [1] is 97.6%; in test [2] it was 106%; in test [3], 97.9%; in test [4], 111%; in test [5], 105%; in test [6], 102%.

As for `COc1ccc2c(c1)N(CCO)C1=C(C(=O)OC1)C2c1ccccc1` (stereo not drawn), the growth is -62.9% (active) in test [1]; 13.9% in test [2]; 25.4% in test [3]; 25.9% in test [4]; 17.4% in test [6].

With `CCCCCCCCCCCC[n+]1ccc(C(N)=O)cc1`, the growth is 33.6% in test [1]; 23.6% in test [2]; 40.2% in test [3]; 25.6% in test [4]; 25.8% in test [5]; -47% (active) in test [6].

As to `CCN(CC)CCNC(=O)c1ccc(NC(C)=O)cc1`, the growth in test [1] was 101%; in test [2], 107%; in test [3], 101%; in test [5], 102%; in test [6] it was 108%.

`CN(C)CCNC(=O)c1cccn2c(=O)c3cc4ccccc4cc3nc12`: the growth was -68.6% (active) in test [1]; -11.9% (active) in test [2]; 4.71% (active) in test [3]; -41% (active) in test [4]; -10.2% (active) in test [6].

For the compound `CS(=O)(=O)Nc1ccc(Nc2c3ccccc3nc3cc(N)ccc23)cc1`, the growth in test [2] is 39.8%; in test [3], 6.57% (active); in test [5], 35.2%; in test [6], 5.56% (active).

Consider `Clc1nc(Cl)c2c(ncn2C/C=C\Cn2cnc3c(Cl)nc(Cl)nc32)n1`, for which the growth in test [1] is -44.9% (active); in test [2], -92.2% (active); in test [3] it was -1.6% (active); in test [4], -15.4% (active); in test [6], -94.5% (active).
